Data: PubChem BioAssay (Tox21)
Records with an inconclusive call do not appear. Active and inactive are the calls of the source. Unless noted, calls come from the whole dose curve; as a rule, active = well fitted curve in the direction sought with a large enough effect in the repeat runs; inconclusive = weak or mixed curves; inactive = no such curve, though single readings can be large; an effect the other way counts as inactive or inconclusive.

What was measured:
[1] = qHTS assay to identify small molecule antagonists of the estrogen related receptor (ERR) signaling pathway from Tox21 library - cell viability counter screen (AID 1224834); note: nearly all actives have a fitted effect of over 30% in size
Summary of the method: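 After 17.5 h of compound exposure at 37 C, ERR cells are incubated with CellTiter-Fluor for 30 min and fluorescence intensity serves as the viability measure.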

[2] = qHTS assay to identify small molecule agonists of the constitutive androstane receptor (CAR) signaling pathway - cell viability counter screen (AID 1224836); note: series mostly up to about 92 µM; nearly all actives have a fitted effect of over 45% in size
Summary of the method: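 Cell viability multiplexed with the CAR agonist screen: CellTiter-Fluor fluorescence after 23 hr at 37 C. HepG2-CYP2B6-hCAR cells got compounds at 15 concentrations with PK11195 at 0.75 uM final.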

[3] = qHTS assay to identify small molecule antagonists of the constitutive androstane receptor (CAR) signaling pathway - cell viability counter screen (AID 1224837); note: series mostly up to about 92 µM; nearly all actives have a fitted effect of over 45% in size
Summary of the method: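 Counter screen run in HepG2-CYP2B6-hCAR cells: 4 hr settle, compound titration (15 concentrations) with 50 nM CITCO, 23 hr at 37 C/5% CO2, CellTiter-Fluor fluorescence.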

[4] = target: Nuclear receptor subfamily 1 group I member 3 (Homo sapiens) (UniProt Q14994); experiment: qHTS assay to identify small molecule antagonists of the constitutive androstane receptor (CAR) signaling pathway (AID 1224838);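 note: HepG2 cells stably expressing hCAR with CYP2B6 luciferase reporter stimulated by CITCO; nearly all actives have a fitted effect of over 40% in size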
Sequence of Nuclear receptor subfamily 1 group I member 3 (Homo sapiens) (Q14994 whole entry, looked up): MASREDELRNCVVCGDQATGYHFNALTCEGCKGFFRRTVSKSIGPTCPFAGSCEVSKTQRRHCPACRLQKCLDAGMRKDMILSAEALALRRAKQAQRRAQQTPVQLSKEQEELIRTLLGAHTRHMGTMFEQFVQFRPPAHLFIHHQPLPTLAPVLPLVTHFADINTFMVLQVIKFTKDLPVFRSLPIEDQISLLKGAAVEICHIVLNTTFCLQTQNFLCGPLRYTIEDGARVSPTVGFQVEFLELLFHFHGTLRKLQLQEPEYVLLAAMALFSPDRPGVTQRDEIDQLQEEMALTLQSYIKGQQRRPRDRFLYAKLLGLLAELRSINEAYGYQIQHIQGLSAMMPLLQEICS
Summary of the method: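 Cell line: HepG2 double-stable for hCAR and CYP2B6-2.2kb reporter. Agonist: CITCO, 50 nM final. Compounds: 15 concentrations, 24 h, 37 C. Detection: ONE-Glo luminescence.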

[5] = target: Nuclear receptor subfamily 1 group I member 3 (Homo sapiens) (UniProt Q14994); experiment: qHTS assay to identify small molecule agonists of the constitutive androstane receptor (CAR) signaling pathway (AID 1224839);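 note: HepG2 cells stably carrying human CAR and a CYP2B6 luciferase reporter; series mostly up to about 92 µM; nearly all actives have a fitted effect of over 15% in size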
Summary of the method: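 Luminescent ONE-Glo read-out after 24 hr, 37 C exposure of double-stable HepG2-CYP2B6-hCAR reporter cells to a 15-point compound series, in the presence of 0.75 uM PK11195 (final).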

[6] = qHTS assay to identify small molecule antagonists of the estrogen related receptor signaling pathway with the pleiotropic PPARgamma coactivator (PGC) from Tox21 10K library - cell viability counter screen (AID 1224840; active = well fitted cell-killing curve with a large enough effect in the repeat runs, not every such curve was filed as active; note: nearly all actives have a fitted effect of over 40% in size)
Summary of the method: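 Following seeding of 2,000 PGC/ERR cells/well and 6 hours' incubation, test compounds were delivered in DMSO. The plates then sat 17.5 hours at 37 C before a fluorogenic live-cell protease reagent (CellTiter-Fluor) was read after 30 min.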

[7] = qHTS assay to identify small molecule antagonists of the estrogen related receptor signaling pathway with the pleiotropic PPARgamma coactivator (PGC) from Tox21 10K library (AID 1224841; call rule not given here; note: series mostly up to about 92 µM; actives are mostly falling curves and most rising ones were filed inactive; nearly all actives have a fitted effect of over 50% in size)
Summary of the method: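 qHTS antagonist format: PGC/ERR cells, 2k/well, compound in DMSO by pin transfer after 6 h attachment, 18 h treatment at 37 C, One-Glo luminescence read at 30 min.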

[8] = qHTS assay to identify small molecule agonists of the estrogen related receptor signaling pathway with the pleiotropic PPARgamma coactivator (PGC) from Tox21 10K library (AID 1224842); note: nearly all actives have a fitted effect of over 15% in size
Summary of the method: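 Luminescence from One-Glo (30 min, room temperature) measured after PGC/ERR cells had 18 h at 37 C with pinned compound (23 nL in DMSO). Cells had been seeded at 2,000 per well and pre-incubated 6 h.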

Measured: Potency

C=C(C)C(=O)OCC(C)(C)COC(=O)C(=C)C
inactive: [1] | [2] | [3] | [4] | [5] | [6] | [7] | [8]

CCCC/C=C/C=C\C=O
inactive: [1] | [2] | [3] | [4] | [5] | [6]

CC1COc2ccccc2N1 (stereo unspecified)
inactive: [1] | [2] | [3] | [4] | [5] | [6] | [7] | [8]

C=CCCCCCCCCCCCC
inactive: [1] | [2] | [3] | [4] | [5] | [6]

O=C(Nc1ccc(Cl)c(Cl)c1)C1CC1
inactive: [1] | [2] | [3] | [4] | [6] | [7] | [8]

CCCOC(=O)C(C)O (stereo unspecified)
inactive: [1] | [2] | [3] | [4] | [5] | [6]
